Data published in the supplement of paper PMC10681739.

Experiments:
[1] = molecular target: T1, ETS1 (UniProt P14921); assay: ETS1 binding intensity (PBM fluorescence), ETS1 alone (arbitrary fluorescence units); higher = stronger binding; settings: ETS1 concentration 1 nM; RUNX1 concentration 0 nM
T1 sequence: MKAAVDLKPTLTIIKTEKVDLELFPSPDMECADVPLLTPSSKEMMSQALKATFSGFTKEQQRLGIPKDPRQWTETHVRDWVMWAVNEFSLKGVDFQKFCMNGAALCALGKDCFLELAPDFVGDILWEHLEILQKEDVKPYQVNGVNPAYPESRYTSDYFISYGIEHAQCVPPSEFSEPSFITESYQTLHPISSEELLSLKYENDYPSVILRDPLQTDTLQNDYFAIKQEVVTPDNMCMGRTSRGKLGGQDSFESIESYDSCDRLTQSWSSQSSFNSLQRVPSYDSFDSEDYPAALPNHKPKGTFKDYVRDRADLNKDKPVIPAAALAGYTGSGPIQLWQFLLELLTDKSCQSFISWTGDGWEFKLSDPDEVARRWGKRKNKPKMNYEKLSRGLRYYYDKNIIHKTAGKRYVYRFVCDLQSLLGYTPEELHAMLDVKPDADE

[2] = molecular target: RUNX1 (UniProt Q01196); assay: RUNX1 binding intensity (PBM fluorescence), RUNX1 alone (arbitrary fluorescence units); higher = stronger binding; settings: RUNX1 concentration 2 nM; ETS1 concentration 0 nM
Chain of RUNX1 (Q01196 whole entry): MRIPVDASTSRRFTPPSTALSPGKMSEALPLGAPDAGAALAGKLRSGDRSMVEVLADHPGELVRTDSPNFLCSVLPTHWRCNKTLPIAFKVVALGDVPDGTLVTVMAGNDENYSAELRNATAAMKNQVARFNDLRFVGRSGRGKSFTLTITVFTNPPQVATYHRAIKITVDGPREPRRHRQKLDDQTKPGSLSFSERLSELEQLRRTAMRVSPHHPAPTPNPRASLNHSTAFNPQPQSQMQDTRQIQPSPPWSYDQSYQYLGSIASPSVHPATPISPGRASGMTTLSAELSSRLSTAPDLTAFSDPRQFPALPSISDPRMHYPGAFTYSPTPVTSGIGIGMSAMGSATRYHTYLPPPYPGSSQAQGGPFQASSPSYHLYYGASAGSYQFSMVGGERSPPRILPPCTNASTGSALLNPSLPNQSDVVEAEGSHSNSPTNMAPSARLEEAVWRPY
Description: (§1)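 Cooperative gcPBM on 36-bp genomic probes with neighbouring ETS1 and RUNX1 sites. Recombinant human RUNX1 (2 nM) was incubated alone or with ETS1 (25 nM) and detected with anti-RUNX1 antibody plus Alexa488 secondary. Values are medians over 4 replicate spots; the RUNX1+ETS1 data were normalised to the RUNX1-only data. The probes sit in constant array flanks that are not printed.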

[3] = molecular target: T1, ETS1; assay: ETS1 binding intensity (PBM fluorescence) in presence of RUNX1, normalised to ETS1-only experiment (arbitrary fluorescence units); higher = stronger binding; settings: ETS1 concentration 1 nM; RUNX1 concentration 25 nM
[4] = molecular target: RUNX1 (UniProt Q01196); assay: RUNX1 binding intensity (PBM fluorescence) in presence of ETS1, normalised to RUNX1-only experiment (arbitrary fluorescence units); higher = stronger binding; settings: RUNX1 concentration 2 nM; ETS1 concentration 25 nM
Description: as §1
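Throughout, for RUNX1 binding intensity (PBM fluorescence) in presence of ETS1, normalised to RUNX1-only experiment: Full-length recombinant human ETS1 or RUNX1 bound to double-stranded 36-bp genomic probes on microarrays, detected by protein-specific primary antibody and Alexa488 secondary, spot fluorescence as median of four replicate spots.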
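Throughout, for RUNX1 binding intensity (PBM fluorescence), RUNX1 alone: Full-length recombinant human RUNX1 bound to double-stranded 36-bp genomic probes on a high-density microarray, scored as Alexa488 fluorescence per spot via anti-RUNX1 antibody, median of four replicate spots.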

Sequence | ETS1 binding intensity [1] | RUNX1 binding intensity [2] | ETS1 binding intensity [3] | RUNX1 binding intensity [4]
GTGGTCTCTGCCACTTCCTGTGGTGTAAACAGTCTC | 2680 | 843 | 3730 | 2890
TGGATGGCAAGCAACGGAAACCGCAAACAGGGCTGT | 1700 | 15600 | 6230 | 26600
ACAGATAGTGATATCCTGTGGTCAATTCCCTCCCCT | 949 | 1030 | 951 | 2280
AGGACACAGACAGGAAACCCGCAGGCTTTGTTTTTT | 2580 | 859 | 5290 | 1470
CGGGGACCACTGTCAGGATGTGGTCACTGGAGTCAC | 907 | 707 | 8350 | 1420
AGGCTTCCGGCCACGCCCCCTTCCCGCGGTTGCTAG | 704 | 748 | 1140 | 2360
GCCGGGCACTTCCTGTGGAGGCCGCAGCGGGTGCGC | 1330 | 709 | 1560 | 1780
TGGGTACTTCCTGTGACAAATCGAGTTGACCACATG | 1190 | 678 | 2230 | 1720
TGATCAGCAAAAGGAAGTGGTTAACATGGCCCAGAA | 1540 | 825 | 4770 | 1990
GCGAGCACTTCCGGTGTGTGAGCCTGCGGTTGCTAC | 7480 | 845 | 22400 | 3050
AACCAATCGAGCGGAGGAAACCGCGGCGTTAGCGTG | 568 | 864 | 1020 | 840
CAGTGGCAGGAAGAGGTCAGAAACCACTCGTGGTGG | 718 | 816 | 870 | 1100
GGACTGCGTTTCCGGACACTGCGGGTGCCGGTAGCC | 1290 | 671 | 1680 | 1450
AGCGGCTGCACAGGAAGTTGGTTTTCACAAAGGCAA | 5520 | 658 | 6650 | 1190
GTGCAGGGCCCGGAAGCTCAGTGTGGTTAAAGACAT | 2010 | 805 | 5260 | 1540
GGATTAGAACTGCTTCCTCCTGTGGTTTACCAGAAA | 417 | 923 | 595 | 1840
TATGGGGCCGGAAGCCATTCACCACAAACACTGTGT | 2430 | 953 | 9050 | 3610
CGCCTGCCCCACTTCCGCCCGGACCCGCAGCCCCTA | 2450 | 1240 | 3210 | 3610
GAAGGTTGTAGAGGAAGTGGTTTGTTCTTCCTCCTG | 2670 | 837 | 4070 | 1640
GCCCCGGAAGTGGCCCGGCTGTTGGCCGCAGCGGGA | 2810 | 667 | 3480 | 1710

Sequence | ETS1 binding intensity [1] | RUNX1 binding intensity [2] | ETS1 binding intensity [3] | RUNX1 binding intensity [4]
CCTTTCCGCGAGACCTTCCGCGGTTATCCAGCGAGT | 372 | 1160 | 481 | 1510
GCCTGAAGGACTTCCGGGAACCGCAAAGCACGGTGT | 1620 | 1500 | 3510 | 3430
CTCCATCTGCCCGGAAAACCGCAGCCGCCCCAACCT | 841 | 28600 | 3690 | 34700
AACGGACCCGGAAGGGGCAGGTCTTGTGGGCGGGTC | 814 | 822 | 1420 | 904
GATGGTGTCTTTTGGGGATGTGGGTTTGGGGGATGG | 564 | 835 | 1610 | 961
AATAAAGCTACAGACTTCCGCCCACAGGTCGCCGCT | 1020 | 789 | 1280 | 1360
TTGTCTGCATCCTGTGCTGTGTGGTAGCTCTGGGTT | 510 | 702 | 541 | 1490
CGGGTGGTGGCAGGATGTGGGTAGGGGGCCAGGCGA | 2930 | 895 | 6860 | 2560
GCAGAGAGGAGGGGATGTGGTTTCACAGCTTGCTCC | 422 | 835 | 1720 | 937
GGGCTATTGTTTCCTCCCCCATGTGACCACAGCCTC | 418 | 994 | 776 | 1290
AGAAGCTGCACCCGGAAATGAAACCACCAGGACCTC | 4630 | 887 | 9310 | 1380
CCTCCCGACCGGAAGCCCCGCCACAGAGCGGGTTGT | 6240 | 848 | 8570 | 2420
CTGCCCAGCCACTTCCTGCCCAACCACAGACTGACA | 2210 | 1420 | 4910 | 6000
GACTGGACAACTTCCTGGTGGAAAACCGCGACTCTT | 637 | 1050 | 2930 | 2340
GCCTGAGCGGAAACCCGGCGCCACCACAAGATGGCA | 637 | 990 | 2040 | 1200
CTACAAACGGCTTCCTCCTGCCTAACCACAACCTCA | 455 | 3280 | 1130 | 5340
GCAACTGAACAGGAAACTAAAAAACCACAACACTTA | 1400 | 1900 | 15600 | 7890
AGACAGGAGTTCAGGAAGCTGCGGTCTAGATTATGT | 754 | 1210 | 6250 | 1710
GGTCAGGTGGGCGTTTCCTGTGGGCGTCTCCAACTC | 1240 | 770 | 1230 | 1240
AGTTTCTCAGCTTCCTGTGTGGTTTTCTTGATCTGC | 1480 | 1620 | 2630 | 4280
